Screens deposited in PubChem by National Center for Advancing Translational Sciences (NCATS).
An excerpt weighted towards active compounds, which were near 11% of everything screened.
3T3 cytotox = NIH 3T3 cell cytotoxicity; NIH 3T3 viability, CellTiter-Glo ATP luminescence, 48-72 h; Potency, µM (titrated, usually from 96.7 µM), for inactives: at the highest dose activity change, negative = cytotoxicity, actives largely listed as inhibitors; hit rate 4.3% among 94,000; AID 1345082; note: nearly all actives have a fitted effect of over 55% in size
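Mouse fibroblast NIH 3T3 cells, 400 per well, received compound via pintool and were incubated for 48 or 72 hr prior to CellTiter-Glo ATP luminescence measurement.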
Luciferase inh = blocks purified firefly luciferase enzyme activity; P08659; purified P. pyralis luciferase, luminescence, biochemical; Potency, µM (doses to about 115 µM), most hits filed as inhibitors; hit rate 2.5% among 76,000; AID 1347043; note: nearly all actives have a fitted effect of over 65% in size
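Purified P. pyralis luciferase (10nM final) in 50mM Tris acetate pH 7.5, 10mM Mg acetate, 0.01% Tween-20, 0.05% BSA with 10uM D-luciferin and 10uM ATP. Compounds titrated qHTS. Luminescence imaged on CCD.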
HEK cytotox = kills HEK 293 cells; HEK 293 viability, ATP luminescence (CellTiter-Glo), 48-72 h; Potency, µM (highest dose often 115 µM), inactives show top-dose activity change, negative = cytotoxicity, most hits filed as inhibitors; hit rate 6.6% among 94,000; AID 1345083; note: nearly all actives have a fitted effect of over 60% in size
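Pintool-delivered compounds were incubated with HEK 293 cells (250 cells/well) at 37 degree Celsius for 48 or 72 hr. ATP-dependent luminescence (CellTiter-Glo) then reported remaining viable cells.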
NPR1 antag = blocks ANP-stimulated signaling of human Npr1 receptor | P16066 | hit rate 1.6% among 76,000 | HEK293 hNpr1 GloSensor cGMP, ANP-stimulated luminescence | Potency, µM (series often up to 46.3 µM), for inactives: at the highest dose activity change, negative = inhibition, most hits filed as inhibitors; calls by dose curve; note: nearly all actives have a fitted effect of over 60% in size
Target sequence (P16066 whole entry, looked up): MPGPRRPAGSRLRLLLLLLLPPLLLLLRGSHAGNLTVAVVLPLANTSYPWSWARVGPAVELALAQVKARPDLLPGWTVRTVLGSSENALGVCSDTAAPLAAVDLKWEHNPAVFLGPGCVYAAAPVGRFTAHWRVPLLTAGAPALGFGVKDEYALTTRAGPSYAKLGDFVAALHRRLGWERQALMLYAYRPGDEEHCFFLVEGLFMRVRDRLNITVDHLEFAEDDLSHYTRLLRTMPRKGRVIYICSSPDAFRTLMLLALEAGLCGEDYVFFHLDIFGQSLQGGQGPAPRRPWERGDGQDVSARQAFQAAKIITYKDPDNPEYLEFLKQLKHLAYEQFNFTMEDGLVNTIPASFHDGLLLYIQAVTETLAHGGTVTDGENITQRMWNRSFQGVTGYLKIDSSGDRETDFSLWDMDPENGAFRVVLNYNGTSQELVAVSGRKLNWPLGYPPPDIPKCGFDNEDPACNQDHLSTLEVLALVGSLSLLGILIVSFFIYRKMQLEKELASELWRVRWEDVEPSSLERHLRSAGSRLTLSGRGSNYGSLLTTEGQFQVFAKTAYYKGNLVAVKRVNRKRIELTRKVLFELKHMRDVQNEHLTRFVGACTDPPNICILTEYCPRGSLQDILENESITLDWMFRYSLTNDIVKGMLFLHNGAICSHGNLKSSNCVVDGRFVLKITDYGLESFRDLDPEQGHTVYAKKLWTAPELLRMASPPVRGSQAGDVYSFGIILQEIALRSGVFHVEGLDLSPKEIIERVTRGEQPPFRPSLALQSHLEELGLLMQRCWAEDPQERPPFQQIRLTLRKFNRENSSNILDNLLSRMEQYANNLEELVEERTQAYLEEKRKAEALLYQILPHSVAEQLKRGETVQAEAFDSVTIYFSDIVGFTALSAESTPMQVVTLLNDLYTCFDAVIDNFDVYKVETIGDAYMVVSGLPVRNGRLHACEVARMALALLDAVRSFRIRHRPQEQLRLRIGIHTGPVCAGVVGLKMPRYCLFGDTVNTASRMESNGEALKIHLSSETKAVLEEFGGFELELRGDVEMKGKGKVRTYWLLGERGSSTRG
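Compound pre-incubated 30 min at room temperature on GloSensor-loaded HEK293 cells stably carrying hNpr1 and the pGS-40F cGMP biosensor. Stimulation uses hNppA at 0.1 nM final; luminescence is taken at baseline and 20 min post-agonist.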
Numbers without * were called inactive; i = inactive; ? = inconclusive; · = not tested or not shown; [ ] = dose if it differs, or a comment. Unless noted, calls come from the whole dose curve; as a rule, active = well fitted curve in the direction sought with a large enough effect; inconclusive = small, poorly fitted or top-dose-only effect, or another doubt; inactive = no such curve, though single readings can be large; an effect the other way counts as inactive or inconclusive. % is set by controls: 0 for no effect and ±100 for the full control effect; potency is the fitted concentration of half-maximal effect.

SMILES | 3T3 cytotox | Luciferase inh | HEK cytotox | NPR1 antag
COc1ccc(N2CC(c3noc(-c4ccc(C(C)(C)C)cc4)n3)CC2=O)cc1OC (centres undefined) | ? | ? | 40µM* | ?
O=C(N[C@@H]1CN(C(=O)Nc2cccc(C(F)(F)F)c2)CCC[C@H]1O)c1ccc(OCc2ccccc2)cc1 | 40µM* | i | 32µM* | 2%
CC(=O)c1ccc(NC(=O)CN2C(=O)NC3(CCC(C(C)(C)C)CC3)C2=O)cc1 (centres undefined) | ? | i | ? | -1%
CCCC(=O)Nc1ccc2c(N3CCOCC3)ncnc2c1 | ? | i | -14% | 4%
COc1ccc(-c2cnc3[nH]cc(CC(=O)NC4CCC(O)CC4)c3c2)cc1 (centres undefined) | 25µM* | i | ? | -8%[70.6 µM]
COc1ccc(CC2(CO)CCN(c3cc(OC)nc(N)n3)CC2)cc1 | -28% | i | 45µM* | ?
COCCOC1CCN(C(=O)c2cccc(OC)c2)C1 (centres undefined) | -14% | · | -2% | ·
O=C(NC[C@H]1COCc2nc3cc(F)ccc3n21)c1ccc2c(c1)OCO2 | ? | ? | -30%[172 µM] | -2%[70.6 µM]
COc1ccc(-c2nc(-c3c(C)noc3C)cc3cc(CO)oc23)cn1 | ? | i | ? | 2%[70.6 µM]
COCCn1c(CN(C)Cc2sccc2C)cnc1S(=O)(=O)CC1CCCCC1 | ? | i | ? | ?
O=C(c1c[nH]c2ccccc12)N1CCN(c2cc(-c3cccs3)[nH]n2)CC1 | ? | i | 45µM* | -22%
CCc1nc2c(c(-c3ccc(OC)cc3)n1)CCN(C(=O)c1ccccc1)CC2 | ? | · | -10% | ·
Cc1nn2c(c1-c1ccccc1C(N)=O)N(C(=O)Cc1cccc(F)c1)CCC2 | ? | i | -16%[172 µM] | -1%[70.6 µM]
CN1CCCC1COc1ccc2c(n1)CN(Cc1ccc(C(F)(F)F)cc1)C(=O)CO2 (centres undefined) | ? | i | ? | -2%[70.6 µM]
O=C1NC(=NC2CCCCC2)C2(CCN(Cc3ccsc3)CC2)N1c1cc(F)cc(F)c1 | -7% | · | -14% | ·
c1cc(-c2n[nH]c(CNC3CCC4(CCNCC4)CC3)n2)ccn1 | -7% | i | -1% | 11%
COc1ccccc1CN1CCC[C@H]1c1nc(-c2ccc(F)cn2)no1 | -21%[174 µM] | i | 18µM* | 4%[70.6 µM]
O=C(NCc1ccc(F)cc1)c1nc(-c2cccc(C(F)(F)F)c2)c2cnccn12 | -23% | i | ? | 0%
Cc1cc(=O)n(CC(=O)Nc2c(C)cccc2C)c(N(C)Cc2ccccc2)n1 | ? | i | -27% | 0%
O=C(NCc1cccnc1)C1(CCO)CC12CCOCC2 (centres undefined) | i | 28µM* | 0% | 4%
COCCNC(=O)c1nc2c(o1)CCN(Cc1cc(C)cc(F)c1)CC2 | ? | i | ? | -11%[70.6 µM]
CCN1c2cc(C(=O)Nc3ccc(OC)c(OC)c3)ccc2C(=O)N2CCCCCC21 (centres undefined) | ? | i | 45µM* | -30%
COc1cccc(CN2CCNc3cnc(Nc4ccccc4)cc3C2)c1 | ? | i | 89µM* | ?
COc1ccccc1C(=O)N1CCC(N2C(=O)c3c(c(C)nn3-c3ccccc3)C2C)CC1 (centres undefined) | ? | · | 40µM* | ·
Cc1ccc(Nc2ccnc(N3CCCC(C(=O)NCc4ccc5c(c4)OCO5)C3)n2)cc1 (centres undefined) | 13µM* | · | 7.9µM* | ·
SMILES | 3T3 cytotox | Luciferase inh | HEK cytotox | NPR1 antag
Cc1ccc(C)c(-c2cc3c(=O)n(CCNC(=O)c4cccc(N(C)C)c4)ccn3n2)c1 | ? | i | ? | -7%
Cc1cccc(C(=O)N2CCCN(Cc3ccncc3)C(c3ccccc3)CC(=O)NCC2)c1 (centres undefined) | -12% | i | -13% | 2%
O=C1[C@@H]2C[C@@H](CN2C2CCC2)Oc2ccccc2N1Cc1ccc(OC(F)(F)F)cc1 | 40µM* | i | 71µM* | -29%[70.6 µM]
O=C(NCc1ccc(Cl)cc1)c1ccc2nnc(-c3ccc(Cl)cc3Cl)n2c1 | 32µM* | · | ? | ·
COC(=O)[C@@H]1Cc2c([nH]c3ccccc23)[C@H]2C[C@@H](NCc3ccccc3)C[C@@H](c3ccccc3F)N21 | 25µM* | i | 25µM* | -25%
COc1cc(CNC(=O)CCC2CCN(S(=O)(=O)c3ccccc3)CC2)cc(OC)c1 | -31% | i | ? | -2%
O=C(Nc1ccc(F)c(Cl)c1)C1=NO[C@@H]2CN(CCc3ccccc3)C[C@H]12 | ? | i | 112µM* | -1%[70.6 µM]
O=C(Nc1ccccc1)N1CCC(CCc2nc(C3CCOCC3)no2)CC1 | ? | · | 40µM* | ·
O=C1CCN(CC(O)Cc2ccccc2)c2ccccc2CCN1C/C=C/c1ccccc1 (centres undefined) | ? | · | 22µM* | ·
CCOc1ccc(Cl)cc1CN(C)c1cc(C2CC(O)C2)nc(N)n1 (centres undefined) | 32µM* | i | 40µM* | ?
Cc1nn(-c2ccccc2)c2c1C(C)N(C1CCN([S+](C)(=O)[O-])CC1)C2=O (centres undefined) | -10% | · | i | ·
CCN(CC)C(=O)CC[C@@H]1CNC(=O)[C@@H]2C[C@H](NCc3cccs3)CN12 | ? | i | 2%[172 µM] | -2%[70.6 µM]
O=C(Nc1ccc(Cl)cc1Cl)c1cccn2cncc12 | ? | 45µM* | ? | -19%[70.6 µM]
O=C(NC1CCCCC1)N1Cc2[nH]cnc2C[C@H]1c1nc(-c2ccc3ccccc3c2)no1 | 1% | 25µM* | -5% | 0%
CC(C)N1C[C@@H](CO)[C@H](c2nc(-c3cccnc3)no2)C1 | -6% | 20µM* | ? | 3%
Cc1ccc(C(=O)N2CCC(C(=O)N3CCC(c4nc5ccncc5[nH]4)C3)CC2)cc1 (centres undefined) | 3% | · | -7% | ·
CC(=O)NC1(C)CN(Cc2ccc(-c3cccc(C(F)(F)F)c3)s2)C1 | 45µM* | 13µM* | 63µM* | ?
Cc1ccc([S+](=O)([O-])NC2CCN(c3nccc(Nc4ccccc4F)n3)CC2)cc1 | 40µM* | · | 28µM* | ·
COc1ccc(-c2cccc(C(=O)N3CCN(C(=O)c4ccccc4Cl)CC3)c2)nn1 | -27% | · | -10% | ·
Cc1ccc(-c2nccn3cc(C(=O)NCC(C)C)nc23)cc1 | ? | i | 40µM* | -8%
O=C(CCC1CCCC1)NCC1CCCCC(=O)N1 (centres undefined) | i | · | -4% | ·
COc1ccc(-c2ccccc2C(=O)N2CCC(NC(=O)c3ccccc3OC)CC2)nn1 | 1% | · | 0% | ·
COc1ccc(-c2cnc3[nH]cc(CC(=O)Nc4ccc(C(F)(F)F)cc4)c3c2)cc1 | 45µM* | i | ? | -18%[70.6 µM]
Cc1ccc2c(n1)O[C@@H](COCc1ccccc1)CN(Cc1ccc3c(c1)OCO3)C2=O | 13µM* | · | ? | ·
COc1ccc(-c2ccccc2C(=O)N2CCC(NC(=O)c3ccccc3Cl)CC2)nn1 | -19% | · | 3% | ·
SMILES | 3T3 cytotox | Luciferase inh | HEK cytotox | NPR1 antag
O=C(Nc1ccccc1)N1CCC(C(=O)N2CCCC(c3nc4ncccc4[nH]3)C2)CC1 (centres undefined) | -17% | · | -10% | ·
COc1ccccc1-c1cccc(C(=O)N2CCC[C@H]2C(=O)NCc2ccccc2F)c1 | -25% | · | ? | ·
O=C(C1CCCN1c1nccc(Nc2ccccc2F)n1)N1CCN(c2ncccn2)CC1 (centres undefined) | i | · | -13% | ·
Cc1nn(Cc2ccccc2)c(C)c1[C@@H]1C=C[C@@H](NC(=O)c2ccc(F)c(Cl)c2)C1 | ? | i | 28µM* | ?
Cc1nn(C)c(C)c1S(=O)(=O)NCCc1ncc(C)n1Cc1ccc(F)cc1 | -14% | i | -15% | -1%
COc1ccc(-n2cc(-c3ccnc(N(C)Cc4cnccn4)n3)cn2)cc1 | ? | ? | ? | 1%
Cc1ccc(-c2cn3c(n2)CO[C@@H](CNCc2ccccc2Cl)C3)cc1 | 89µM* | i | 89µM* | ?
